Source: PubChem BioAssay
This is a sample that favours compounds with a hit; in the whole collection about 2.5% have one here.
Rce1 inh = yeast Rce1p protease inhibitors, primary screen, biochemical, fluorescence, cell-free homogeneous. CAAX prenyl protease 2 (Saccharomyces cerevisiae (strain ATCC 204508 / S288c)), Q03530. yeast membranes, quenched prenylated peptide cleavage fluorescence. calls only. hit rate 0.27% among 290,000;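 active = fall in fluorescence gain of 50% or more versus controls, with final raw signal at or below 3038400; inconclusive = same 50% fall but final raw signal above 3038400; inactive = fall in fluorescence gain under 50%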;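 also: plate controls were neutral control wells for no effect and wells lacking membranes for full effect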
MEKK2 mut-MEK5 = MEK5 binding signal on mutant MEKK2 PB1, primary screen, biochemical, multiplex bead flow cytometry, Alexa488-MEK5; Alexa488-MEK5 binding to MEKK2 mutant; percent response, % at 10 µM; hit rate 0.35% among 290,000; AID 1530, 2009; in the data active = percent response above about 24%, passing the limit was not always enough
MEKK2 WT-MEK5 = modulators of MEK5 binding to wildtype MEKK2, primary screen, biochemical, multiplex bead flow cytometry, Alexa488-MEK5; Mitogen-activated protein kinase kinase kinase 2 (Homo sapiens), Q9Y2U5; Alexa488-MEK5 binding to MEKK2 WT; actives lie on both sides; binding response (% of control), % at 10 µM; hit rate 1.1% among 290,000; AID 1531, 2009; in the data active = binding response below about 67% or above about 130%; inconclusive = no clear call, values can overlap the other calls; inactive = in between
MEKK3 PB1 HTS = modulators of MEKK3-MEK5 PB1 binding, primary screen, biochemical, wildtype MEKK3, multiplex bead flow cytometry, Alexa488-MEK5; binding response (% of control), % at 10 µM; bead-based flow cytometry, Alexa488-MEK5 binding to MEKK3; actives lie on both sides; 0 = blocked by unlabeled MEK5, 100 = vehicle; AID 1529, 2009; hit rate 1.4% among 290,000;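 active = binding response more than 3 SD above or below the average of its plate-row segment, actives on both sides; inconclusive = wells at one plate position flagged as instrument error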;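 also: Alexa488 bead fluorescence after subtracting the streptavidin-only scavenger bead signal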
Target sequence (Q99759 whole entry, looked up): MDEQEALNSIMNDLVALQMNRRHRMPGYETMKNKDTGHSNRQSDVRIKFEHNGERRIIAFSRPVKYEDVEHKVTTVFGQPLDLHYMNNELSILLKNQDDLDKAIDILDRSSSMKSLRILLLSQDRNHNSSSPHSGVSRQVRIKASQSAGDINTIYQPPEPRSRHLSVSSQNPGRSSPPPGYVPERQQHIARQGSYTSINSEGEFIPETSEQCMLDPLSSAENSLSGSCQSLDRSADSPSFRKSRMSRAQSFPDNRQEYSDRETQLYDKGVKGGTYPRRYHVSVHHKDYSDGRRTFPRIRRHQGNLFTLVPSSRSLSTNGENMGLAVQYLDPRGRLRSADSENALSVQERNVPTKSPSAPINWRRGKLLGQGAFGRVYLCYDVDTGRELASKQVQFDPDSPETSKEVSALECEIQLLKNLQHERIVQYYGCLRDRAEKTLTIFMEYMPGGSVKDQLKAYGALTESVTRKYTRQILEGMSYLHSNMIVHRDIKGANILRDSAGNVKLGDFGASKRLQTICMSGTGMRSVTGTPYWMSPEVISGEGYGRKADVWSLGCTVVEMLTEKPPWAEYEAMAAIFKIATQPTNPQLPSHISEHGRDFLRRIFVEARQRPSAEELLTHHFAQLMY
UBC13 inh = UBC13 polyubiquitin chain formation inhibitors, primary screen, biochemical, TR-FRET, uHTS; Ubiquitin-conjugating enzyme E2 N (Homo sapiens), P61088; inhibition, % at 20 µM; hit rate 0.47% among 330,000; AID 485273, 2010; in the data active = inhibition above about 45%, passing the limit was not always enough; inconclusive = no clear call, values can overlap the other calls
MEKK2wt confirm = modulators of MEK5 binding to wildtype MEKK2, confirmation, biochemical, single concentration, multiplex bead flow cytometry; shares compounds with MEKK3 PB1 HTS; Alexa488-MEK5 binding to MEKK2 WT; actives lie on both sides; binding response (% of control), % at 10 µM; hit rate 2.4% among 5,900; AID 1892, 2009; in the data active = binding response below about 16% or above about 210%; inactive = in between
MEKK2mut confirm = mutant MEKK2 PB1-MEK5 binding signal retest – biochemical, single concentration, multiplex bead flow cytometry, confirmation. percent response, % at 10 µM. hit rate 2% among 5,900. shares compounds with MEKK3 PB1 HTS. AID 1893, 2009. Alexa488-MEK5 binding to MEKK2 mutant; in the data active = percent response mostly above about 71%, no sharp cut-off; inactive = mostly below about 38%;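 also: higher means compound restores mutant binding toward wildtype level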
MEKK3 confirm = MEKK3 wild-type PB1 binding to MEK5, inhibitors, confirmation, biochemical, bead multiplex flow cytometry, single concentration, wildtype. shares compounds with MEKK3 PB1 HTS. Alexa488-MEK5 binding to MEKK3; active compounds read low. binding response (% of control), % at 10 µM. hit rate 1.8% among 5,900;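 active = binding response below 72% of control, or above a set upper limit, though filed actives all read lower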;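 also: 100% = DMSO only wells and 0% = binding blocked by excess unlabeled MEK5; lower values mean stronger disruption of MEK5 binding to MEKK3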
Starred values were filed as active, the others as inactive; i = inactive; ? = inconclusive; . = not tested or not shown; + = active, no number; [ ] = dose if it differs, or a comment.

SMILES	Rce1 inh	MEKK2 mut-MEK5	MEKK2 WT-MEK5	MEKK3 PB1 HTS	UBC13 inh	MEKK2wt confirm	MEKK2mut confirm	MEKK3 confirm
COc1ccc(CCNC(=O)CN2C(=O)COc3ccc(S(=O)(=O)N4CCCC4)cc32)c(OC)c1	i	-5.0	98.0	99.0	-2.9	.	.	.
CCOc1ccc(N=Nc2c(=O)[nH]n3c(=O)c4c([nH]c23)CCCC4)cc1	i	1.0	101.0	103.0	-265.1	.	.	.
CCc1cccc2c(C(=O)C(F)(F)F)cn(CC(=O)N3CCOCC3)c12	i	6.0	124.0	147.0*	-37.0	105.0	2.0	107.0
S=c1[nH]nc(-c2cccnc2)n1-c1ccccc1	i	2.0	101.0	80.0*[inhibitor]	-2.4	98.0	-4.0	105.0
Cc1ccccc1NC(=S)N1CCC(NC(=O)c2ccco2)CC1	i	-7.0	87.0	101.0	13.3	.	.	.
CCCCNC(=O)[C@H]1N2C(=O)c3c(ccc(OC)c3OC)C2SC1(C)C (some centres not stated)	i	-1.0	97.0	101.0	0.9	.	.	.
CN(C)CCCN1c2ccccc2CCc2ccc(Cl)cc21	i	13.0	148.0*	77.0	20.2	131.0	12.0	106.0
Cc1ccc2occ(/C=C/C(=O)O)c(=O)c2c1	i	9.0	99.0	95.0	8.3	.	.	.
COc1cccc(Sc2ccccc2/C=N/NC(N)=O)c1	i	-1.0	92.0	95.0	5.6	.	.	.
CC(NC(=O)c1cccs1)c1nnc(SCc2ccc(Cl)cc2Cl)n1C (configuration not stated)	i	0.0	100.0	100.0	1.9	.	.	.
COCc1cc(CN2CCN(CCc3ccccc3)C(CCO)C2)ccc1OC (configuration not stated)	i	10.0	105.0	101.0	3.1	.	.	.
COc1ccc(-c2cc(Cl)cc3c(=O)c4ccccc4n(C)c23)cc1F	i	-6.0	66.0*[inhibitor]	94.0	16.7	75.0	-16.0	96.0
COc1cccc(C2=NOC(C(=O)NCc3ccc(F)cc3)C2)c1 (configuration not stated)	i	.	.	.	2.4	.	.	.
COc1ccc(S(=O)(=O)N2CCC(NC(=O)c3cccnc3)CC2)cc1	i	0.0	95.0	102.0	-1.0	.	.	.
Cc1ccc2nc(Cl)c3cc(C(=O)NCCCN4CCCC4)sc3c2c1	i	3.0	162.0*	109.0	21.6	174.0	46.0	114.0
CCOc1ccc(Nc2nc(Cl)nc(NCCO)n2)cc1	i	0.0	104.0	131.0*	-7.5	110.0	1.0	104.0
COc1ccc(C)cc1Nc1n[n+](-c2ccccc2)c(-c2ccc(NC(C)=O)cc2)s1	i	10.0	142.0*	106.0	32.1	147.0	30.0	107.0
CN(C)c1ccc(C(CN)c2c[nH]c3ccccc23)cc1 (configuration not stated)	i	0.0	110.0	69.0*[inhibitor]	24.3	131.0	18.0	97.0
O=C(/C=C/c1ccc2c(c1)OCO2)NCCSCc1c(Cl)cccc1Cl	i	-1.0	102.0	122.0	1.3	.	.	.
CCc1nnc(NC(=O)CSCc2cc(=O)n3ccsc3n2)s1	i	-7.0	93.0	92.0	-2.5	.	.	.
CC1(C)NC(=O)N(CCOc2ccc([N+](=O)[O-])cc2)C1=O	i	-40.0	49.0	42.0*[inhibitor]	3.2	97.0	0.0	100.0
CC(C)C(NC(=O)c1c(F)cccc1F)C(=O)NC1CC(C)(C)NC(C)(C)C1 (configuration not stated)	.	0.0	99.0	100.0	0.8	.	.	.
CN(C)CCN(C(=O)c1ccc(N2C(=O)CCC2=O)cc1)c1nc2cc3c(cc2s1)OCO3	i	1.0	107.0	100.0	-6.1	.	.	.
CCOc1ccc2nc(N(CCCN(C)C)C(=O)c3ccc4c(c3)CCCC4)sc2c1	i	26.0*	158.0*	105.0	41.5	160.0	37.0	105.0
Cc1cc(C)cc(NC(=S)NCc2ccncc2)c1	i	7.0	105.0	102.0	7.3	.	.	.
SMILES	Rce1 inh	MEKK2 mut-MEK5	MEKK2 WT-MEK5	MEKK3 PB1 HTS	UBC13 inh	MEKK2wt confirm	MEKK2mut confirm	MEKK3 confirm
CCSc1cc(C)nc2c(-c3ccccc3)c(C)nn12	i	5.0	107.0	104.0	9.4	.	.	.
Cc1cc(C)c(S(=O)(=O)c2ccccc2C(=O)O)c(C)c1	i	6.0	124.0	126.0*	-3.0	101.0	9.0	104.0
CCCCCNCc1cccc(Br)c1	i	-1.0	99.0	98.0	-3.8	.	.	.
O=C(O)c1ccccc1C(=O)NC1CCCc2ccccc21 (configuration not stated)	i	0.0	99.0	98.0	0.5	.	.	.
CC(CCc1ccc(O)cc1)NCCC(c1ccccc1)c1ccccc1 (configuration not stated)	i	20.0	144.0*	106.0	19.5	139.0	21.0	105.0
COc1ccc(Cl)cc1N1CCN(CCNC(=O)Nc2ccccc2C)CC1	i	.	.	.	16.7	.	.	.
CCOCCCNC(=S)NCCCNc1nc2cc3c(cc2cc1C#N)OCO3	i	-18.0	-4.0*[inhibitor]	1.0*[inhibitor]	12.1	97.0	-2.0	99.0
CNC(=S)N(CCc1c(C)[nH]c2ccc(Cl)cc12)Cc1cccnc1	i	11.0	108.0	105.0	2.0	.	.	.
CC(=O)Nc1ccccc1NC(=O)c1ccc(C)c(C)c1	i	-9.0	93.0	89.0	-3.3	.	.	.
N#CCCN(CCC#N)C(=S)NC1CC2C=CC1C2 (configuration not stated)	i	-18.0	93.0	85.0	5.2	.	.	.
CCOc1ccccc1N1CCN(C(=S)NCc2ccco2)CC1	i	-1.0	92.0	64.0*[inhibitor]	11.8	107.0	5.0	107.0
CCCN(CCC)CCNC(=O)c1cc2c(-c3ccc(Cl)cc3)nn(C)c2s1	+	42.0*	184.0*	106.0	39.3	190.0	92.0*	113.0
Cc1cc2nc3c(nc2cc1C)C(O)=C3O	i	1.0	107.0	107.0	-7.9	.	.	.
O=C(Nc1ccc(Cl)c(Cl)c1)N1N=CCC1c1ccccc1 (configuration not stated)	i	0.0	116.0	133.0*	0.0	100.0	0.0	101.0
COc1ccc(N/C=C\C(=O)c2ccc3c(c2)OCO3)cc1	i	-9.0	-1.0*[inhibitor]	1.0*[inhibitor]	4.1	99.0	0.0	106.0
CC1CN(CCCCOc2ccc(C(C)C)cc2)CC(C)O1 (configuration not stated)	.	-15.0	2.0*[inhibitor]	2.0*[inhibitor]	0.8	104.0	4.0	103.0
